The source of these data is PubChem BioAssay AID493199 (National Center for Advancing Translational Sciences (NCATS), 2011).

Some of the results follow. Records with an inconclusive call do not appear. Calls of active or inactive are those of the source. Calls come from the whole dose curve; as a rule, active = well fitted inhibition curve with a large enough effect; inconclusive = small, poorly fitted or top-dose-only effect, or effect the other way; inactive = no such curve, though single readings can be large or run the other way.

Sequence of Muscleblind-like protein 1 (Homo sapiens) (Q9NR56 whole entry, looked up): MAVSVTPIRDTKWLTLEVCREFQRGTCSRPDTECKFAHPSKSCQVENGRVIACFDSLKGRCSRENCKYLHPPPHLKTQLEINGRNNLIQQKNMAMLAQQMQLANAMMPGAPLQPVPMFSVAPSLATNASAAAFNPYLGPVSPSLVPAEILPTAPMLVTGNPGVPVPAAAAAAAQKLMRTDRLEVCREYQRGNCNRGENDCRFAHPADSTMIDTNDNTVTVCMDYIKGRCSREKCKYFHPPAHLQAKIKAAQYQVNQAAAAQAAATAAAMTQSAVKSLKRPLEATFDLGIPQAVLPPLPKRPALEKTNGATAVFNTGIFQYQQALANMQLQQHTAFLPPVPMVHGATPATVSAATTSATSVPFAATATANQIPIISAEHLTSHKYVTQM

The target of the assay is Muscleblind-like protein 1 (Homo sapiens) (UniProt Q9NR56). The experiment in a line: qHTS Assay for Inhibitors of MBNL1-poly(CUG) RNA binding: Initial hit validation from the primary screen. To be noted: TR-FRET MBNL1-His / biotin-(CUG)12 binding, 60 min. The source says:
NIH Chemical Genomics Center [NCGC] NIH Molecular Libraries Probe Production Centers Network [MLPCN] MLPCN Grant: R03 MH087421-01 Assay Submitter (PI): Charles Thornton NCGC Assay Overview: Expanded CTG repeats in the 3' untranslated region of the DM protein kinase (DMPK) gene causes type I myotonic dystrophy (DM1). DM1 is a multi-systemic disease with a prevalence of 1/7000. Clinical features include myotonia, progressive muscle weakness and wasting, cardiac arrhythmia, insulin resistance, hypersomnolence, cataracts, and other symptoms. The pathogenic effect of expanded CTG repeats stems from deleterious effects of the mutant transcript. CUGexp mRNA accumulates in nuclear foci and sequesters proteins of the muscleblind family, of which MBNL1 is the most common family member in skeletal muscles. The binding interaction between MBNL1 and CUGexp tracts leads to deregulation of alternative splicing and is therefore a key molecular step in the pathogenesis of DM1. To target this binding interaction, we optimized a protein-RNA binding assay in 1536-well format for identification of small molecule inhibitors of biotinylated (CUG)12 and his-tagged MBNL1 binding. Protein-RNA complex of MBNL1-His and Biotin-(CUG)12 captures the detection reagents terbium-labeled anti-His antibody and streptavidin conjugated XL665. This brings the terbium label within close proximity to XL665 to allow time-resolved fluorescence resonance energy transfer (TR-FRET). Inhibitors of MBNL1-(CUG)12 binding will disrupt TR-FRET. This deposition presents the initial confirmation of hits from the primary screen in the same assay.
NCGC Assay Protocol Summary: This is a TR-FRET binding assay with MBNL1-His and Biotin-(CUG)12 RNA. The assay uses a ratiometric measurement. […] (3) Add 1 ul of terbium labeled anti-His antibody (0.055 ng/ul final concentration) (4) Add 1 ul of streptavidin-XL665 (5 nM final concentration) (5) Incubate 60 min at room temperature (6) Detect the assay plate in a EnVision plate reader (PerkinElmer) with Ex=340 nm, Em1=665 nm and Em2=545 nm. […]
Background: qHTS replaces the single test concentration by a dilution series.
Take `CCOC(=O)c1c(C)[nH]c2c1-c1ccccc1C(=O)C2=O`: the Potency is 3.26 µM (active).
For `COc1ccc(Cc2n[nH]c(=S)n2NC(=O)Nc2ccc(C)cc2)cc1`, the Potency was 20.6 µM (active).
For `COc1cccc(NC(=O)Cn2cnc3sc(C)c(S(=O)(=O)N4CCN(C)CC4)c3c2=O)c1` the value was 16.3 µM (active).
